Results filed as inconclusive are left out. Active and inactive are the calls of the source. The call rests on the fitted dose curve; in most records, active means well fitted curve in the direction sought with a large enough effect; inconclusive means small, poorly fitted or top-dose-only effect, or another doubt; inactive means no such curve, though single readings can be large; an effect the other way counts as inactive or inconclusive. Where a SMILES comes first, the peptide text is derived from it. The star is where a group is joined. PhAc = O=C(Cc1ccccc1)*
Tests used:
HACAT = experiment: qHTS assay to identify novel small-molecules to repurpose for Merkel cell carcinoma treatment (AID 1296009); conditions: MCC and control cell lines, CellTiter-Glo viability, 72 h; at 44.8 µM (top of the series) unless noted; further: nearly all actives have a fitted effect of over 60% in size
In short: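 Cells exposed to NPC (8-point) and MIPE (11-point) compound dilutions for 72 hr at 37 degree celsius; viability read by CellTiter-Glo luminescence, normalized to no-cell and DMSO in-plate controls.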

C33A = experiment: Primary qHTS to identify gynecologic anti-cancer compounds using libraries of approved drugs and bioactive compounds (AID 1345084); conditions: Gynecologic cancer cell panel viability, ATPlite luminescence, 48 h; series mostly up to 57.5 µM; further: on the % scale 0 is the no-effect control and ±100 the full control effect; nearly all actives have a fitted effect of over 55% in size
In short: (§1)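 48 h compound exposure at 37 C, 5% CO2; five-point qHTS. ATPlite luminescence readout of cell ATP.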

CAOV3 = experiment: as above; conditions: Gynecologic cancer cell panel viability, ATPlite luminescence, 48 h; series mostly up to 57.5 µM
In short: as §1

CASKI = experiment: as above; conditions: Gynecologic cancer cell panel viability, ATPlite luminescence, 48 h; series mostly up to 57.5 µM
In short: as §1

Es-2 = experiment: as above; conditions: Gynecologic cancer cell panel viability, ATPlite luminescence, 48 h; series mostly up to 57.5 µM
In short: as §1

HeLa = experiment: as above; conditions: Gynecologic cancer cell panel viability, ATPlite luminescence, 48 h; series mostly up to 57.5 µM
In short: as §1

Hek293T = experiment: as above; conditions: Gynecologic cancer cell panel viability, ATPlite luminescence, 48 h, control line for the selectivity index; series mostly up to 57.5 µM
In short: as §1

JEG-3 = experiment: as above; conditions: Gynecologic cancer cell panel viability, ATPlite luminescence, 48 h; series mostly up to 57.5 µM
In short: as §1

CCOC(=O)CNC(=O)[C@@H]1CCCN1C(=O)Cc1ccccc1 (PhAc-Pro-Gly-OEt)
inactive: outcome (HACAT) | Potency (C33A) | Potency (CAOV3) | outcome (CASKI) | Potency (Es-2) | Potency (HeLa) | Potency (Hek293T) | Potency (JEG-3)

CC(C)(O)[C@@H]1CC[C@]2(CO)[C@@H](O)CC[C@](C)(O)[C@H]2[C@@H]1O[C@@H]1O[C@H](CO)[C@@H](O)[C@H](O)[C@H]1O
inactive: outcome (HACAT) inactive [at 17.4 µM] | Potency (C33A) | Potency (CAOV3) | outcome (CASKI) | Potency (Es-2) | Potency (HeLa) | Potency (Hek293T) | Potency (JEG-3)

O=C(Nc1ccn(Cc2c(F)cccc2C(F)(F)F)n1)c1c(F)cccc1F
inactive: outcome (HACAT) inactive [at 9.27 µM] | activity change, negative = cytotoxicity (C33A) 3.35% [at 11.6 µM] | activity change, negative = cytotoxicity (CAOV3) 17% [at 11.6 µM] | activity change, negative = cytotoxicity (CASKI) 7.64% [at 11.6 µM] | activity change, negative = cytotoxicity (Es-2) 0.101% [at 11.6 µM] | activity change, negative = cytotoxicity (HeLa) 13% [at 11.6 µM] | activity change, negative = cytotoxicity (Hek293T) -2.96% [at 11.6 µM] | activity change, negative = cytotoxicity (JEG-3) 9.68% [at 11.6 µM]

C/C=C(/C)C(=O)O[C@@H]1C[C@@H](OC(=O)/C(C)=C\C)[C@@]2(C)C3C(=O)C=C(C)C2C3C1(C)C
inactive: outcome (HACAT) inactive [at 17.4 µM] | Potency (C33A) | Potency (CAOV3) | outcome (CASKI) | Potency (Es-2) | Potency (HeLa) | Potency (Hek293T) | Potency (JEG-3)

N#CN1CCC[C@@H](n2nc(-c3ccc(Oc4ccc(F)cc4F)cc3)c(C(N)=O)c2N)C1
inactive: outcome (HACAT) | Potency (C33A) | Potency (CAOV3) | outcome (CASKI) | Potency (Es-2) | Potency (HeLa) | Potency (Hek293T) | Potency (JEG-3)

Oc1ccc2c(-c3c(-c4ccccn4)nn4c3CCC4)ccnc2c1
inactive: outcome (HACAT) | Potency (C33A) | Potency (CAOV3) | outcome (CASKI) | Potency (Es-2) | Potency (HeLa) | Potency (Hek293T) | Potency (JEG-3)

COc1cc(O)c2c(c1)C1(OC2=O)C(C)=CC(=O)C1O (stereo not given)
inactive: outcome (HACAT) | Potency (C33A) | Potency (CAOV3) | outcome (CASKI) | Potency (Es-2) | Potency (HeLa) | Potency (Hek293T) | Potency (JEG-3)

CC(=O)OC1CC2C(C)(C)C(=O)C=CC2(C)C2CC(=O)C3=C(CCC3C3=CC(O)OC3=O)C12C (stereo not given)
inactive: outcome (HACAT) inactive; activator [at 17.4 µM] | Potency (C33A) | Potency (CAOV3) | outcome (CASKI) | Potency (Es-2) | Potency (HeLa) | Potency (Hek293T) | Potency (JEG-3)

CC1OC(OC2C(OC(=O)[C@]34CCC(C)(C)C[C@H]3C3=CCC5[C@@]6(C)CC[C@H](OC7OC(C(=O)O)C(O)C(O)C7O)C(C)(C)C6CC[C@@]5(C)[C@]3(C)CC4O)OC(CO)C2O)C(O)C(O)C1OC1OCC(O)C(O)C1O (stereo not given in full)
inactive: outcome (HACAT) inactive [at 9.27 µM] | activity change, negative = cytotoxicity (C33A) 6.97% [at 11.6 µM] | activity change, negative = cytotoxicity (CAOV3) 0.294% [at 11.6 µM] | activity change, negative = cytotoxicity (CASKI) 7.85% [at 11.6 µM] | activity change, negative = cytotoxicity (Es-2) -0.633% [at 11.6 µM] | activity change, negative = cytotoxicity (HeLa) 8.57% [at 11.6 µM] | activity change, negative = cytotoxicity (Hek293T) 3.77% [at 11.6 µM] | activity change, negative = cytotoxicity (JEG-3) 3.79% [at 11.6 µM]

CC(=O)OC[C@@]12C(=O)C[C@@H](C)[C@]3(C[C@@H](c4ccoc4)OC3=O)[C@H]1CC[C@H](OC(C)=O)[C@]21CO1
inactive: outcome (HACAT) inactive [at 17.4 µM] | Potency (C33A) | Potency (CAOV3) | outcome (CASKI) | Potency (Es-2) | Potency (HeLa) | Potency (Hek293T) | Potency (JEG-3)

COc1c2ccoc2nc2c(OC)c(O[C@@H]3O[C@@H](C)[C@H](O)[C@@H](O[C@@H]4O[C@H](CO)[C@@H](O)[C@H](O)[C@H]4O)[C@H]3OC(C)=O)ccc12
inactive: outcome (HACAT) inactive [at 17.4 µM] | Potency (C33A) | Potency (CAOV3) | outcome (CASKI) | Potency (Es-2) | Potency (HeLa) | Potency (Hek293T) | Potency (JEG-3)

C[C@@H]1O[C@@H](O[C@H]2[C@H](OC(=O)[C@]34CCC(C)(C)C[C@H]3C3=CCC5[C@@]6(C)CC[C@H](O[C@@H]7O[C@H](CO[C@@H]8OC[C@H](O)[C@H](O)[C@H]8O)[C@@H](O)[C@H](O)[C@H]7O)C(C)(C)C6CC[C@@]5(C)[C@]3(C)C[C@H]4O)OC[C@@H](O)[C@@H]2O)[C@H](O)[C@H](O[C@@H]2OC[C@](O)(CO)[C@H]2O)[C@H]1O[C@@H]1OC[C@H](O)[C@H](O[C@@H]2OC[C@@H](O)[C@H](O)[C@H]2O)[C@H]1O (stereo not given in full)
inactive: outcome (HACAT) inactive [at 9.27 µM] | activity change, negative = cytotoxicity (C33A) -0.179% [at 6.55 µM] | activity change, negative = cytotoxicity (CAOV3) 23.4% [at 6.55 µM] | activity change, negative = cytotoxicity (CASKI) 9.95% [at 6.55 µM] | activity change, negative = cytotoxicity (Es-2) 8.45% [at 6.55 µM] | activity change, negative = cytotoxicity (HeLa) 22.1% [at 6.55 µM] | activity change, negative = cytotoxicity (Hek293T) 8.51% [at 6.55 µM] | activity change, negative = cytotoxicity (JEG-3) -2.51% [at 6.55 µM]

C=C1CC23CC(=O)C4C(CO)(CO)CCCC4(C)C2CCC1C3 (stereo not given)
inactive: outcome (HACAT) | Potency (C33A) | Potency (CAOV3) | outcome (CASKI) | Potency (Es-2) | Potency (HeLa) | Potency (Hek293T) | Potency (JEG-3)

C=C1CC2C(C)(CCC(=O)O)C(C(C)(C)O)CCC2(C)C2(C(=O)OC)C(=O)C(C)(O)C(=O)C12C (stereo not given)
inactive: outcome (HACAT) inactive [at 17.4 µM] | Potency (C33A) | Potency (CAOV3) | outcome (CASKI) | Potency (Es-2) | Potency (HeLa) | Potency (Hek293T) | Potency (JEG-3)

C/C(=C\CO)CC/C=C(\C)C(=O)O[C@@H]1O[C@H](CO)[C@@H](O)[C@H](O)[C@H]1O
inactive: outcome (HACAT) | Potency (C33A) | Potency (CAOV3) | outcome (CASKI) | Potency (Es-2) | Potency (HeLa) | Potency (Hek293T) | Potency (JEG-3)

— PubChem BioAssay (NCATS)
